# According to PubChem BioAssay:
# Where “and” joins values, the source holds several entries; their conditions need not be identical. Equal entries are not always repeated. Calls of active or inactive are those of the source. Unless noted, no stated cut-off is given here; in the data, active means parasite load remaining mostly below about 12% (no sharp cut-off); inactive means mostly above about 10%.
# Tests used:
# [1] = P. berghei load reduction in hepatocytes – cell-based, HepG2, luciferase luminescence, HepG2 viability, primary screen (AID 624349);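 further: 100% = mean of DMSO negative control wells on the same plate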; settings: P. berghei liver stage in HepG2, luciferase luminescence, concentration not given here; parasite load remaining: stronger effect = lower value; viability: measured here: HepG2 viability without parasites
# [2] = Wnt pathway potentiators raising nuclear beta-catenin – imaging, WNT3A-conditioned medium, mouse C2C12, NPC library, primary screen (AID 1117326; in the data active means nuclear beta-catenin stimulation mostly above about 4.2%, no sharp cut-off; inactive means mostly below about 10%); settings: stronger effect = higher value
# [3] = stimulators of insulin release from INS-1E, primary screen, cell-based, 5 mM glucose, NPC library (AID 1117329;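 active means compound raises insulin release from rat beta cells at 5 mM glucose, no numeric limit stated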); settings: rat INS-1E insulin secretion, at 10 µM, stronger effect = higher value
# [4] = growth inhibition of GSK3B-pretreated HCT116 cells – cell-based, CellTiter-Glo, 0.2 to 20 µM (AID 1117336;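 active means compounds lowering colon cancer cell viability after pretreatment blocking the GSK3B kinase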); settings: HCT116 viability after GSK3B inhibitor, at 20 µM, stronger effect = higher value
# [5] = inhibition of endothelial tube formation, primary screen, imaging, VEGF stimulated, CD31 staining, tube area, NPC library (AID 1117340;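 active means compound that reduces growth-factor-driven endothelial tube area in a mixed cell culture, no cutoff stated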); settings: VEGF-stimulated ADSC/ECFC co-culture, at 10 µM, stronger effect = higher value
# [6] = GLP1 release stimulators, primary, NCI-H716, NPC library (AID 1117341;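 active means compound raises GLP1 secretion from the human gut endocrine cells, with no numeric limit stated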); settings: NCI-H716 cells, at 10 µM, stronger effect = higher value
# [7] = HCT116 colon cancer cell growth inhibition, primary screen, CellTiter-Glo luminescence, NPC library (AID 1117342;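 active means compounds that lower survival of HCT116 colon cancer cells in the luminescence readout, no numeric limit stated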); settings: at 20 µM (top of the series)
# [8] = reduced SW480 viability measured with CellTiter-Glo, NPC library, primary (AID 1117343;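 active means compounds that lower viability of the colon cancer cells in the luminescence readout, with no numeric limit stated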); settings: CellTiter-Glo luminescence; at 20 µM (top of the series) unless noted
# [9] = NPC library primary testing for decreased DLD-1 cell viability via CellTiter-Glo (AID 1117346;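 active means compounds that lower survival of DLD-1 colon cancer cells in the luminescence readout, no cutoff given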); settings: DLD-1 viability, CellTiter-Glo luminescence; at 20 µM (top of the series)
# [10] = viability loss with induced miR-34 in A549 – imaging, A549 dox-inducible miR-34, nuclei and caspase counts, primary screen (AID 1347080;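 active means compounds whose cell count with miR-34 switched on is under 0.7 times the count with it off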); settings: A549 miR-34 inducible, Hoechst nuclei count, 48 h
# [11] = target: NAD(+) hydrolase SARM1 (Homo sapiens) (UniProt Q6SZW1); test: blocking NAD cleavage by SARM1 SAM-TIR – cell lysate, NAD-Glo luminescence (AID 1508614;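 active means compound whose remaining NAD level is above about 45 nM, limit read from the data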); settings: SAM-TIR HEK293T lysate NADase, at 1 µM, stronger effect = higher value
# Sequence of NAD(+) hydrolase SARM1 (Homo sapiens) (Q6SZW1 whole entry, looked up, the tested form may be a part): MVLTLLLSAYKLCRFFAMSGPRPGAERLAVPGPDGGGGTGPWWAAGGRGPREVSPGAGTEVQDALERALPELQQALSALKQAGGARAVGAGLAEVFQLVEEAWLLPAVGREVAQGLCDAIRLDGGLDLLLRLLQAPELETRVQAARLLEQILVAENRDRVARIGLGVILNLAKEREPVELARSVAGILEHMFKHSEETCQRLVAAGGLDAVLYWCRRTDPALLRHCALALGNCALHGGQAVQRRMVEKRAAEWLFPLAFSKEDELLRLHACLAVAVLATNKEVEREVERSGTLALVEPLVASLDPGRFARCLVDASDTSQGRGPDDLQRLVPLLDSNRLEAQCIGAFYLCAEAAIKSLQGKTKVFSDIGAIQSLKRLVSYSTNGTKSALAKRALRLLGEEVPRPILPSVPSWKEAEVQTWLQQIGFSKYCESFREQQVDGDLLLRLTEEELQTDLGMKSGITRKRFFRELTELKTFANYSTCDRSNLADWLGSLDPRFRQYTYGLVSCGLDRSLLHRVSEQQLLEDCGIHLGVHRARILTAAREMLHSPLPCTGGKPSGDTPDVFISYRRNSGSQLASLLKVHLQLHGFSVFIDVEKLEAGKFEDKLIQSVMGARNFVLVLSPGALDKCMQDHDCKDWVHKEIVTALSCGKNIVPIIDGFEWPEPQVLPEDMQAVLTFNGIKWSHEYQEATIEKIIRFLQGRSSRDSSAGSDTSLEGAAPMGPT
# [12] = target: Mitogen-activated protein kinase 7 (Homo sapiens) (UniProt Q13164); test: Gal4-ERK5 driven luciferase induction – cell-based, HTS, primary screen (AID 1508626;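 active means luciferase signal above three times the same-plate solvent-only control wells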;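 further: luciferase driven by Gal4-ERK5 fusion binding five Gal4 sites before minimal TATA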); settings: HeLa Gal4-ERK5 transactivation, 18 h, at 5 µM, stronger effect = higher value
# Sequence of Mitogen-activated protein kinase 7 (Homo sapiens) (Q13164 whole entry, looked up, the tested form may be a part): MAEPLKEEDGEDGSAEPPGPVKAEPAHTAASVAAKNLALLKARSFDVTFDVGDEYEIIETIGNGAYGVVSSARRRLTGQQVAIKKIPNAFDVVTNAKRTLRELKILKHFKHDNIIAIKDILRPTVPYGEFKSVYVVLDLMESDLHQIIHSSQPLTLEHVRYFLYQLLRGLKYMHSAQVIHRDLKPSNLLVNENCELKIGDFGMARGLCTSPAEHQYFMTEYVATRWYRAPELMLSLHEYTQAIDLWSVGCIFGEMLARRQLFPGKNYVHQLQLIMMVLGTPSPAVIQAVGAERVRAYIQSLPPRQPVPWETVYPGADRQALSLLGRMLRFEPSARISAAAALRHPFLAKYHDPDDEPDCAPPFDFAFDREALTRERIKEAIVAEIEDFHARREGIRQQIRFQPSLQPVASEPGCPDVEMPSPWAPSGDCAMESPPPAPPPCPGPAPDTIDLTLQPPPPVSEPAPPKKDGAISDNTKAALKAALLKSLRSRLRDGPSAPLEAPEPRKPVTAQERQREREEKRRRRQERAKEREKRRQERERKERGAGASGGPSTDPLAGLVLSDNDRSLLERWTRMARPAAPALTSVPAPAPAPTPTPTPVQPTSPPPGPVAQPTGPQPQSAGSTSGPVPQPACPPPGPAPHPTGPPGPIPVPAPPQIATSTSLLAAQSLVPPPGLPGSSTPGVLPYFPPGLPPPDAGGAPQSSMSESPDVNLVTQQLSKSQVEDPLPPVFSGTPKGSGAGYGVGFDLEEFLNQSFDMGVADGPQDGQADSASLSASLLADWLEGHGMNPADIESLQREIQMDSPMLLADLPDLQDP
# [13] = MELAS cybrid and Rieske KO viability enhancers – cell-based, MELAS cybrids, Rieske KO mouse fibroblasts, CellTiter-Glo, primary screen (AID 1508586;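 active means mean z-score across replicates of 1.96 or higher in either the MELAS or the Rieske mutant cell line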;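 further: z relative to plate mean and SD of compound and empty wells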); settings: low glucose
# [14] = galactose survival enhancers in mitochondrial complex I cybrids – cell-based, galactose medium, ATP luminescence, primary screen (AID 1645843;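 active means z-score of at least 1.8 in each of two replicates, scored against plate mean and spread of sample wells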;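 further: positive z means more ATP and so rescue of galactose-driven cybrid death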); settings: complex I mutant cybrid cells, 72 h, stronger effect = higher value
# [15] = compounds altering viability of human ES cells (AID 493140; call rule not given here;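 further: cells exposed to compounds for four days before counting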); settings: human embryonic stem cell survival screen; stronger effect = higher value
# [16] = stronger effect = lower value, cell number ratio, induced over uninduced
# [17] = measured here: relative caspase fold change +Dox/-Dox
# [18] = measured here: total cells with miR-34 induction, stronger effect = lower value
# [19] = measured here: total cells without miR-34 induction
# [20] = MELAS cybrid survival, CellTiter-Glo 48 h, stronger effect = higher value
# [21] = Rieske KO mouse fibroblast survival, CellTiter-Glo 72 h
smiles,measurement,setting,value
O=C1[O][Bi][O]c2ccccc21,parasite load remaining,[1],39.8% (inactive)
same,viability,[1],103%
same,nuclear beta-catenin stimulation,[2]; at 10 µM,0.6% (inactive)
same,nuclear beta-catenin stimulation,"[2]; stimulation, at 2 µM",0.8%
same,insulin secretion stimulation,[3],2.7% (inactive)
same,viability decrease,[4],13.3% (inactive)
same,tube area decrease,[5],-3.4% (inactive)
same,GLP1 secretion stimulation,[6],1.9% (inactive)
same,inhibition of viability,[7],14% (inactive)
same,viability decrease (inhibition),[8],28.1% (inactive)
same,viability decrease (inhibition),[9],3.2% (inactive)
same,fold change,[10]; [16],0.887 (inactive)
same,fold change,[10]; [17],3.11
same,cell count,[10]; [18],12000
same,cell count,[10]; [19],13500
same,remaining NAD,[11],52 nM (active)
same,luciferase signal,[12],60 AU (inactive)
NCCC(O)(P(=O)(O)O)P(=O)(O)O,parasite load remaining,[1],25.4% (inactive)
same,viability,[1],75%
same,nuclear beta-catenin stimulation,[2]; at 10 µM,1.8% (inactive)
same,nuclear beta-catenin stimulation,"[2]; stimulation, at 2 µM",-0.1%
same,insulin secretion stimulation,[3],-3.4% (inactive)
same,viability decrease,[4],-16% (inactive)
same,tube area decrease,[5],8.2% (inactive)
same,GLP1 secretion stimulation,[6],1.4% (inactive)
same,inhibition of viability,[7],-1.9% (inactive)
same,viability decrease (inhibition),[8],16.6% (inactive)
same,viability decrease (inhibition),[9],-6.8% (inactive)
same,fold change,[10]; [16],0.878 (inactive)
same,fold change,[10]; [17],1.25
same,cell count,[10]; [18],9450
same,cell count,[10]; [19],10800
same,z-score,[13]; [20],0.361 (inactive)
same,z-score,[13]; [21],-0.434
same,z-score,[14],0.62 (inactive)
CN1CCN(CCCN2c3ccccc3Sc3ccc(S(=O)(=O)N(C)C)cc32)CC1,survival,[15],4.08 (inactive)
same,parasite load remaining,[1],35.2% (inactive) and 94.1% (inactive)
same,viability,[1],47.9% and 85.3%
same,nuclear beta-catenin stimulation,[2]; at 10 µM,33.2% (inactive)
same,nuclear beta-catenin stimulation,"[2]; stimulation, at 2 µM",0.3%
same,insulin secretion stimulation,[3],12.3% (inactive)
same,viability decrease,[4],99.5% (active)
same,tube area decrease,[5],108% (active)
same,GLP1 secretion stimulation,[6],-2.9% (inactive)
same,inhibition of viability,[7],99.9% (active)
same,viability decrease (inhibition),[8],103% (active)
same,viability decrease (inhibition),[9],95% (active)
same,fold change,[10]; [16],0.928 (inactive)
same,fold change,[10]; [17],1.43
same,cell count,[10]; [18],7890
same,cell count,[10]; [19],8500
same,z-score,[13]; [20],0.365 (inactive)
same,z-score,[13]; [21],0.522
CC(C)(C)C(=O)OCOC(=O)[C@@H]1N2C(=O)[C@@H](NC(=O)[C@H](N)c3ccccc3)[C@H]2SC1(C)C,survival,[15],8.83 (inactive)
same,parasite load remaining,[1],105% (inactive)
same,viability,[1],75%
same,nuclear beta-catenin stimulation,[2]; at 10 µM,-2.4% (inactive)
same,nuclear beta-catenin stimulation,"[2]; stimulation, at 2 µM",-1.3%
same,insulin secretion stimulation,[3],2.2% (inactive)
same,viability decrease,[4],-4.7% (inactive)
same,tube area decrease,[5],-15.2% (inactive)
same,GLP1 secretion stimulation,[6],2.6% (inactive)
same,inhibition of viability,[7],-17.9% (inactive)
same,viability decrease (inhibition),[8],5.3% (inactive)
same,viability decrease (inhibition),[9],-16.8% (inactive)
same,fold change,[10]; [16],0.926 (inactive)
same,fold change,[10]; [17],0.701
same,cell count,[10]; [18],9310
same,cell count,[10]; [19],10100
same,z-score,[13]; [20],-1.1 (inactive)
same,z-score,[13]; [21],-0.251
CN(CCCCCCCCCCN(C)C(=O)Oc1cccc([N+](C)(C)C)c1)C(=O)Oc1cccc([N+](C)(C)C)c1,parasite load remaining,[1],77.5% (inactive)
same,viability,[1],106%
same,nuclear beta-catenin stimulation,[2]; at 10 µM,-0.9% (inactive)
same,nuclear beta-catenin stimulation,"[2]; stimulation, at 2 µM",-0.7%
same,insulin secretion stimulation,[3],2.2% (inactive)
same,viability decrease,[4],30.1% (inactive)
same,tube area decrease,[5],-9.4% (inactive)
same,GLP1 secretion stimulation,[6],-4.4% (inactive)
same,inhibition of viability,[7],57.4% (active)
same,viability decrease (inhibition),[8],39.3% (inactive)
same,viability decrease (inhibition),[9],10.2% (inactive)
same,fold change,[10]; [16],0.802 (inactive)
same,fold change,[10]; [17],1.05
same,cell count,[10]; [18],8660
same,cell count,[10]; [19],10800
same,z-score,[13]; [20],-1.21 (inactive)
same,z-score,[13]; [21],-0.227
